# Experimental data as given in PubChem BioAssay AID1530 (NMMLSC, 2009).
# Among all 290,000 compounds or so, about 1,000 (0.34%) were called active. This is one part of a sample in which actives are shown more often than they occur. Cut-off read from the data, not from the text of the source: active = percent response above about 24% (passing the limit was not always enough); inactive = the rest.
# System: MEKK2 (MAP3K2) mutant PB1 domain binding to MEK5, human
# Experiment: MEK5 binding signal on mutant MEKK2 PB1, primary screen, biochemical, multiplex bead flow cytometry, Alexa488-MEK5 (AID 1530)
# Details: at 10 µM, stronger effect = higher value
row,SMILES,percent response
1,N=C(N)SCc1cccc2ccccc12,91% (active)
2,Cc1nc(-c2ccccc2)sc1C1(C)CC(c2cccnc2)=NO1 (configuration not stated),-3% (inactive)
3,Fc1ccc(-c2ccc(CNCc3ccccn3)o2)cc1Cl,25% (active)
4,CC(C)(c1ccccc1)c1ccc(OCCN)cc1,0% (inactive)
5,CN(C)CCCNC(=O)c1cc(C(=O)Cc2ccc(Cl)cc2)c[nH]1,27% (active)
6,Nc1nonc1-n1nnc(C(=O)N/N=C/c2cc(Br)ccc2O)c1CSC1=NCCS1,8% (inactive)
7,O=C(CC1NCCNC1=O)Nc1cc(Cl)cc(Cl)c1 (configuration not stated),2% (inactive)
8,C/C=C/C(=O)OCc1csc(CC(=O)Nc2ccccc2C)n1,-6% (inactive)
9,CCn1c(=N)n(CC(=O)c2cccc(OC)c2)c2ccccc21,-9% (inactive)
10,Cc1[nH]n(C(N)=S)c(=O)c1N=Nc1ccc(Cl)cc1Cl,2% (inactive)
11,CCOC(=O)C1C(c2ccc(O)cc2)NC(=O)NC1(O)C(F)(F)F (configuration not stated),20% (inactive)
12,Cc1ccc(C)c(S(=O)(=O)Nc2cccc(-n3cnnn3)c2)c1,-1% (inactive)
13,Cc1c(C(=O)N2CCN(c3ccc(F)cc3)CC2)oc2c1C(=O)CCC2,0% (inactive)
14,CCOc1ccc(C(=O)NCCCN2CCCC2=O)cc1,8% (inactive)
15,CC1COc2ccccc2N1C(=O)c1ccc(F)cc1 (configuration not stated),1% (inactive)
16,O=C(CSc1ccc(-c2ccc(Br)cc2)nn1)NCC1CCCO1 (configuration not stated),6% (inactive)
17,CSc1ccc(/C=N/N2CCN(Cc3ccccc3Cl)CC2)cc1,-5% (inactive)
18,CN(C)CCCNC(=S)N1CCN(c2nc(-c3ccccc3)cs2)CC1,25% (active)
19,CN(C)CCCN(C(=O)COc1ccccc1)c1nc2c(Cl)cccc2s1,87% (active)
20,CCC(C)[C@H]1COCCS(=O)(=O)N1Cc1ccc(C)cc1 (some centres not stated),-5% (inactive)
21,O=C(Nc1cccnc1)c1cc([N+](=O)[O-])ccc1Cl,6% (inactive)
22,COc1ccc(C=C(C#N)C#N)c(CSc2ccccn2)c1,11% (inactive)
23,CC1CCCCN1C(=O)Cn1c(=O)oc2cc(S(=O)(=O)N3CCCCC3)ccc21 (configuration not stated),2% (inactive)
24,COc1cccc2sc(N(CCCN(C)C)C(=O)C(c3ccccc3)c3ccccc3)nc12,22% (inactive)
25,COc1ccc(NC(=O)CCNS(=O)(=O)c2ccc3c(c2)c(=O)n(C)c(=O)n3C)cc1OC,56% (active)

row,SMILES,percent response
1,O=C(NCCc1ccc(Cl)cc1)C1CC(=O)N(C2CCCCC2)C1 (configuration not stated),-5% (inactive)
2,Cc1ccc(C(=O)c2coc3ccc(O)c(CN(C)C)c23)cc1,11% (inactive)
3,O=C(c1ccco1)N1CCN(Cc2cccc(C(F)(F)F)c2)CC1,5% (inactive)
4,CN1CCN(CCCNC(=O)c2ccc(/C=C3\Oc4ccccc4N(Cc4ccc(Cl)cc4)C3=O)cc2)CC1,48% (active)
5,Cc1cccc(Nc2nc(NCCO)nc(N3CCCC3)n2)c1,4% (inactive)
6,CCCN1CCN(C(=O)CCCNC(=O)c2ccc(Cl)cc2)CC1,-2% (inactive)
7,COc1ccc(N(CC(=O)Nc2ccc(F)c(F)c2)S(=O)(=O)c2c(C)[nH]c(=O)[nH]c2=O)cc1,-7% (inactive)
8,CCCCNC(=O)N1CCCC(N(C)CCc2ccc(OC)c(OC)c2)C1 (configuration not stated),24% (active)
9,Cc1cccn2c(=O)c(/C=C3\SC(=S)N(CC(C)C)C3=O)c(NCCCOC(C)C)nc12,97% (active)
10,OCCNc1nc(Nc2ccc(Cl)c(Cl)c2)nc2ccccc12,31% (active)
11,COc1ccc(NC(=O)C2=CC(c3ccc(OC)c(OC)c3)=NS(=O)(=O)N2C)cc1,-4% (inactive)
12,CN(C)S(=O)(=O)c1ccc(N/C=C(\[N+](=O)[O-])S(=O)(=O)c2ccccc2)cc1,-3% (inactive)
13,O=C(Nc1cccc(-c2cccc(Cl)c2)c1)C1CCN(C2CCC2)CC1,14% (inactive)
14,O=C(Nc1cccnc1)c1cc(Cl)ccc1Cl,28% (active)
15,CC1(C)C=Cc2c(ccc3c2OC[C@@H](c2ccc(O)cc2O)C3)O1,2% (inactive)
16,CC(=O)Nc1ccc(-c2nc3ccccc3o2)cc1,28% (active)
17,Cc1c(CCOC(=O)c2cc([N+](=O)[O-])ccc2Cl)sc[n+]1CCCCS(=O)(=O)[O-],-1% (inactive)
18,Cc1ccc(S(=O)(=O)c2c[nH]c3ccc(C)cc3c2=O)cc1,3% (inactive)
19,Cc1ccc(NC(=O)C/C(N)=N/O)cc1Cl,1% (inactive)
20,CCOc1ccc(C(=O)Nc2c3c(nn2-c2ccccc2)CS(=O)(=O)C3)cc1,6% (inactive)
21,CCCc1nnc(SCC(=O)N2C(C)CCCC2C)n1CC (configuration not stated),1490% (active)
22,Cn1c(=O)c2cc(S(=O)(=O)NCCC(=O)Nc3ccc(F)cc3F)ccc2n(C)c1=O,-8% (inactive)
23,CN1C(=O)/C(=C/c2ccc(C(=O)NC3CCCC3)cc2)Oc2ccccc21,2% (inactive)
24,CC(C)CC(=O)N1CCN(Cc2cccc(Cl)c2)CC1,9% (inactive)
25,CCCNC(=O)COc1coc(CN2CCN(Cc3ccccc3)CC2)cc1=O,10% (inactive)

row,SMILES,percent response
1,CC(=O)c1cccc(OCc2cc(C(=O)NC(C)Cc3cccnc3)no2)c1 (configuration not stated),10% (inactive)
2,O=C(CN1CCN(C(=O)c2ccco2)CC1)Nc1ccc2c(c1)OCO2,7% (inactive)
3,CCOc1ccccc1OCCCNCc1ccccc1,1% (inactive)
4,CNc1nc2c(C)cccn2c(=O)c1C=Nc1ccc(OC)cc1,0% (inactive)
5,CC1(C)Cc2ccccc2/C(=C/C(=O)c2ccccc2)N1,3% (inactive)
6,CCOC(=O)N1CCN(C(=O)C2CCN(S(=O)(=O)c3cc(Cl)ccc3OCC)CC2)CC1,5% (inactive)
7,Cc1ccc([N+](=O)[O-])c(OCCCNCC(C)O)c1 (configuration not stated),7% (inactive)
8,Cc1cc(NC(=O)c2cnn3cccnc23)n(-c2ccccc2)n1,5% (inactive)
9,O=C(N/N=C/c1cccc(O)c1)c1cc2c(ccc3ccccc32)o1,0% (inactive)
10,O=C(NC1=NCCS1)[C@H](Cc1ccccc1)N1C(=O)c2ccccc2C1=O,0% (inactive)
11,CCOC(=O)C1=C(CN2CCc3ccccc32)NC(=O)NC1c1cc(C)ccc1C (configuration not stated),5% (inactive)
12,Clc1ccc2nc(CSc3ccccc3)cn2c1,2% (inactive)
13,CCOC(=O)C1Nc2ccc(C(F)(F)F)cc2C2C=CCC12 (configuration not stated),0% (inactive)
14,COc1ccccc1CCNC(=O)CSc1nnc2ccc(-c3cccnc3)nn12,6% (inactive)
15,CN(C)CCCN(C(=O)c1ccc(S(=O)(=O)N2CCCCCC2)cc1)c1nc2ccc(Br)cc2s1,61% (active)
16,Cc1ccc2nc(-c3ccc(NC(=O)CN(C)S(=O)(=O)c4ccccc4)cc3)sc2c1,-5% (inactive)
17,COc1ccc(Cn2c(=S)[nH]c3cc(C(=O)N4CCCCC4)ccc3c2=O)cc1,-5% (inactive)
18,O=C(CCN1C(=O)c2ccccc2C1=O)NCCN1CCOCC1,-3% (inactive)
19,O=C(NC(Cc1ccc(O)cc1)C(=O)O)/C(=C/c1ccccc1)NC(=O)c1ccccc1 (configuration not stated),4% (inactive)
20,CCC1=Nc2cc(C(=O)NCCN3CCCC3)ccc2Sc2ccc(C)cc21,15% (inactive)
21,Cc1ccc2c(c1)C1CN(C)CCC1N2C(=S)Nc1ccc(OC(F)F)cc1 (configuration not stated),5% (inactive)
22,O=C(CCc1nnc2ccc(NCc3ccccc3Cl)nn12)NCC1CCN(C2CCCC2)C1 (configuration not stated),26% (active)
23,CCOc1ccc(Br)cc1CSC(=N)N,-1% (inactive)
24,CN(Cc1ccccn1)Cc1nc(-c2ccc(Cl)cc2)no1,-10% (inactive)
25,O=C(Cn1ncc2c3ccccc3n(Cc3ccccc3)c2c1=O)NCCCN1CCOCC1,4% (inactive)

row,SMILES,percent response
1,CCCCOC(=O)Cn1c(=N)n(CCN(CC)CC)c2ccccc21,1% (inactive)
2,CCOC(=O)c1cccc(NC(=O)c2ccc(F)cc2F)c1,-1% (inactive)
3,Cc1ccc2c(c1)C1CN(C)CCC1N2S(=O)(=O)c1ccc(Oc2ccc([N+](=O)[O-])cc2)cc1 (configuration not stated),63% (active)
4,COc1cc(C(C(=O)NC2CCCC2)N(C(=O)c2ccco2)c2ccccc2C(C)=O)cc(OC)c1OC (configuration not stated),6% (inactive)
5,Cc1cccc(NC(=O)Cc2ccc(Br)cc2)n1,4% (inactive)
6,CCCN(CCC)c1nc2c(C)cccn2c(=O)c1/C=C1/SC(=S)N(Cc2ccco2)C1=O,147% (active)
7,COc1cccc(OCC(=O)Nc2ccccc2C(N)=O)c1,9% (inactive)
8,O=C(CCc1nnc2ccc(NCCCN3CCCC3=O)nn12)NCc1ccccc1Cl,6% (inactive)
9,Cc1ccc(CNC(=O)c2ccc3c(c2)S(=O)(=O)c2ccccc2C3=O)cc1,6% (inactive)
10,O=C(NCCN1CCOCC1)[C@H](Cc1ccccc1)N1C(=O)c2ccccc2C1=O,26% (active)
11,COc1cc2c(cc1OC)C(C)N(S(=O)(=O)c1cnc(Cl)c(Cl)c1)CC2 (configuration not stated),10% (inactive)
12,CCCn1c(=N)n(CC(=O)c2ccc(Cl)c(Cl)c2)c2ccccc21,29% (active)
13,COc1cc(NC(=O)CSc2nnc3ccc(-c4ccncc4)nn23)cc(OC)c1,0% (inactive)
14,O=C(NC1CCN(S(=O)(=O)c2ccc(F)cc2)CC1)c1ccccc1,4% (inactive)
15,C=CCC1=C/C(=C\c2c(N)n3nc(CC(=O)N4CCOCC4)sc3nc2=O)C=C(OC)C1=O,-5% (inactive)
16,COCCNC(=O)/C(C#N)=C/c1nc(N(C)C)n(-c2ccc(F)cc2)c1Cl,63% (active)
17,CCN(CC)CCN(C(=O)c1ccc(S(=O)(=O)N2CCOCC2)cc1)c1nc2cc3c(cc2s1)OCCO3,11% (inactive)
18,CCOC(=O)N1CCN(Cc2nnc(-c3ccccc3Cl)o2)CC1,8% (inactive)
19,COc1ccc(C)cc1N(C(=O)Cn1nnc(-c2ccc(C)o2)n1)C(C(=O)NC1CCCC1)c1ccncc1 (configuration not stated),-2% (inactive)
20,CC(C)CC(=O)c1c[nH]c(C(=O)NCc2ccccc2)c1,10% (inactive)
21,C/C(=N\NC(=O)c1ccc(NS(=O)(=O)c2cccs2)cc1)c1ccc2ccccc2c1,-4% (inactive)
22,O=c1c2c3c(sc2n(CCN2CCCC2)c(=O)n1Cc1ccccc1)CCCCC3,1% (inactive)
